Each structure is given as a SMILES string. Counter-ions that a name gives are not always drawn. Like-named read-outs stand apart in the source and are kept apart here. Some results are limits rather than exact numbers.

As a reminder, the AC50 is the midpoint of the concentration-response curve, whichever way the signal moves.

For this experiment, the system named is thyroid hormone receptor (endogenous TRα and TRβ). Also on record: species or system GH3-TRE-Luc (rat pituitary); GH3-TRE-Luc luciferase reporter, antagonist mode against 1 nM T3, loss of signal, qHTS.
The mark [1] stands for this setting: read-out: Average AC50 (uM) GH3-TRE-Antag, antagonist mode, 1 nM T3, no GH3 cytotoxicity hit.
Setting [2] is: read-out: Average AC50 (uM) GH3-TRE-Antag, antagonist mode, 1 nM T3, no GH3 cytotoxicity hit, Average AC50 (uM) GH3-TRE-Antag, 24 h.

With `Cc1ccc2oc(CN(Cc3ccccc3)C(=O)Nc3c(F)cc(F)cc3F)c(-c3ccc(Cl)cc3)c2c1` [FR145237], the AC50 under setting [1] came to 4.47 µM.
Same read-out and setting: the result for `CO/N=C(/C(=O)OC)c1ccccc1COc1ccccc1C` [Kresoxim-methyl] reads 3.65 µM; that for `CN[C@H]1C[C@@H](N)[C@H](O)[C@@H](O[C@@H]2O[C@H](CO)[C@H](O)[C@@H]3OC4(O[C@H]23)O[C@H]([C@@H](N)CO)[C@H](O)[C@H](O)[C@H]4O)[C@@H]1O` (stereo partly shown) [Hygromycin B], 12.9 µM; that for `COc1ccc(/C=C/C(=O)Nc2ccccc2C(=O)O)cc1OC` [Tranilast], 12.3 µM.
On the same count and under the same terms, the result for `C[C@]12CC[C@@H]3c4ccc(O)cc4CC[C@H]3[C@@H]1C[C@@H](O)[C@@H]2O` [Estriol] reads greater than 50 µM.
In the case of `CCCCCCn1cc[n+](C)c1` [1-Hexyl-3-methylimidazolium tetrafluoroborate], under setting [2], the AC50 turned out to be 56.1 µM.
In the case of `N=C(N)NC(=O)c1nc(Cl)c(N)nc1N` [Amiloride], under setting [2], the concentration at half-maximal activity (AC50) was found to be 16.4 µM.
As to `CCCCCCCCn1cc[n+](C)c1` [1-Methyl-3-octylimidazolium hexafluorophosphate], the half-maximal activity concentration (AC50) under setting [2] turned out to be 33 µM.
On the same count and under the same terms, under `OCCOCCN1CCN(C2=Nc3ccccc3Sc3ccccc32)CC1` [Quetiapine fumarate] stands 23.5 µM.
On to `COc1ccc(-n2nc(C(F)F)cc2-c2ccc([S+](C)[O-])cc2)cc1` (stereo not shown) [Difpas-pyrazole], for which the AC50 under setting [1] amounted to 70.2 µM.
For the compound `CCCCCC[n+]1ccccc1` [1-Hexylpyridinium chloride], the AC50 under setting [2] worked out at 71.1 µM.
For the compound `CC1(C)[C@H](C(=O)OCc2coc(Cc3ccccc3)c2)[C@@H]1/C=C1\CCSC1=O` [Kadethrin], the half-maximal activity concentration (AC50) under setting [1] was 48.4 µM.
Consider `CCCCCCCCCCCC(=O)N(C)CC(=O)O` [N-Dodecanoyl-N-methylglycine], for which the concentration at half-maximal activity (AC50) under setting [1] was greater than 90 µM.
For `O=C(Nc1ccc(Cl)c(Cl)c1)C1CC1` [Cypromid], the AC50 under setting [1] is 45.8 µM.
For `Cn1c(=O)c2[nH]c(Br)nc2n(C)c1=O` [8-Bromotheophylline], under setting [1], the AC50 worked out at 24.8 µM.
For `CC(C)n1c(/C=C/[C@H](O)C[C@H](O)CC(=O)O)c(-c2ccc(F)cc2)c2ccccc21` (racemic) [Fluvastatin], the AC50 under setting [2] was 45.3 µM.
Consider `C#C[C@]1(O)CC[C@H]2[C@@H]3CCC4=CC(=O)CCC4=C3C=C[C@@]21CC` [Gestrinone], for which the AC50 under setting [1] came out at 24.3 µM.
Consider `CCCCOC(=O)/C=C\C(=O)OCCCC` [Dibutyl maleate], for which the AC50 under setting [1] was 37.6 µM.
Regarding `Oc1ccccc1/C=N/Cc1ccccc1` [Norletimol], under setting [1], the half-maximal activity concentration (AC50) is greater than 50 µM.
On to `C[C@H]1O[C@@H](O[C@H]2[C@@H](O)C[C@H](O[C@H]3[C@@H](O)C[C@H](O[C@H]4CC[C@@]5(C)[C@H](CC[C@@H]6[C@@H]5C[C@@H](O)[C@]5(C)[C@@H](C7=CC(=O)OC7)CC[C@]65O)C4)O[C@@H]3C)O[C@@H]2C)C[C@H](O)[C@@H]1O` [Digoxin], for which the AC50 under setting [1] was greater than 50 µM.
On the same count and under the same terms, the result for `CC(C)c1c(CN(C)C(C)Cc2ccccc2)n(C)n(-c2ccccc2)c1=O` (stereo not shown) [Famprofazone] reads 13.1 µM; that for `CCCCCC[C@@H](O)C/C=C\CCCCCCCC(=O)O` [Potassium ricinoleate], 31.8 µM.
Still for that read-out and setting: the result for `CNC(=O)Nc1ccc(Cl)c(Cl)c1` [N-(3,4-Dichlorophenyl)-N'-methylurea] reads 48.2 µM.
For the compound `CC(C)C(O)(c1ccc(OC(F)(F)F)cc1)c1cncnc1` (stereo not shown) [Flurprimidol], the half-maximal activity concentration (AC50) under setting [1] was found to be 70.7 µM.
On the same count and under the same terms, the result for `CCCC[C@H](CC)COC(=O)/C=C/c1ccc(OC)cc1` [Octinoxate] reads greater than 50 µM.
Regarding `N[C@H](C(=O)O)[C@H](O)c1ccc(O)c(O)c1` [Droxidopa], the half-maximal activity concentration (AC50) under setting [1] was determined as 29.5 µM.
`Brc1cc(Oc2cc(Br)c(Br)c(Br)c2Br)c(Br)c(Br)c1Br` [Octabromodiphenyl ether]: the AC50 under setting [1] amounted to 10.5 µM.
Same read-out and setting: under `CC(C)(C)C(=O)OCOP(=O)(COCCn1cnc2c(N)ncnc21)OCOC(=O)C(C)(C)C` [Adefovir dipivoxil] stands 46.6 µM; under `CC(=O)O[C@]1(C(C)=O)CC[C@H]2[C@@H]3C[C@H](C)C4=CC(=O)CC[C@]4(C)[C@H]3CC[C@@]21C` [Medroxyprogesterone acetate], 28 µM.
For the compound `c1ccc(-c2nc[nH]c2-c2ccccc2)cc1` [4,5-Diphenylimidazole], the AC50 under setting [1] was 24.1 µM.
Regarding `C=CCc1ccccc1OCC(O)CNC(C)C` (stereo not shown) [Alprenolol], the half-maximal activity concentration (AC50) under setting [1] came out at 27.2 µM.
On the same count and under the same terms, the result for `CCN(Cc1c(F)cccc1Cl)c1c([N+](=O)[O-])cc(C(F)(F)F)cc1[N+](=O)[O-]` [Flumetralin] reads 39.8 µM; that for `c1ccc(C2(c3ccccc3)CC2C2=NCCN2)cc1` (stereo not shown) [Cifenline succinate], 35.8 µM.
The same measure, in the same setting: under `NC(=S)NC(N)=S` [2,4-Dithiobiuret] stands 45 µM.

For the origin of these results see publication PMC6792352, “Limited Chemical Structural Diversity Found to Modulate Thyroid Hormone Receptor in the Tox21 Chemical Library” (Environmental Health Perspectives, 2019).
